Hits are enriched below; roughly 6.1% of the tested compounds scored in any of these assays.
D3 ag = qHTS of D3 Dopamine Receptor Agonist: qHTS. D3R DiscoveRx beta-arrestin cells, luminescence, 90 min. max activation, %. actives 0.58% (n = 410,000); in the data active = max activation above about 30%; note: 0% is about no effect
Target sequence (P35462 whole entry, looked up): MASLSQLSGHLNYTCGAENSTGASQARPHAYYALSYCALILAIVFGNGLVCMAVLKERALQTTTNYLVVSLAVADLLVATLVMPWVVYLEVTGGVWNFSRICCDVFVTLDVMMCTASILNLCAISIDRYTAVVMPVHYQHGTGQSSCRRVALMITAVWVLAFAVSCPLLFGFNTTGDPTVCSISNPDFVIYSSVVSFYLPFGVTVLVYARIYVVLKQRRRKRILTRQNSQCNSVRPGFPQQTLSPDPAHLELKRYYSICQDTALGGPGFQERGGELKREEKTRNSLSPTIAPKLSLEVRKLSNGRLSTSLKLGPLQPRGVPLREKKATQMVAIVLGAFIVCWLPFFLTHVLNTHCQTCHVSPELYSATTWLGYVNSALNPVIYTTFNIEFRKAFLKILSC
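Agonist mode: compounds and dopamine controls were applied to plated cells for 90 min at 37 degrees C after an overnight attachment at 1500 cells/well. Luminescent read-out followed 30 - 60 minutes at room temperature with DiscoveRx detection reagent.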
D3 antag = qHTS of D3 Dopamine Receptor Antagonist: qHTS. D3R cells, DiscoveRx beta-arrestin luminescence, antagonist mode; active compounds read low. D(3) dopamine receptor (Homo sapiens), P35462. AID 652054, 2013. max response, negative = inhibition, %. actives 2.5% (n = 360,000); in the data active = max response below about -50%; inconclusive = no clear call, values can overlap the other calls; note: % is set by controls: 0 for no effect and ±100 for the full control effect
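Cells expressing the human receptor were seeded at 1500 cells/well, incubated overnight at 37 degrees C in 5% CO2, then exposed to library compounds with dopamine controls for 90 minutes at 37 degrees C before luminescent detection.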
D1 ag = Allosteric Agonists of the Human D1 Dopamine Receptor: qHTS; HEK293 T-REx D1 cells, calcium flux, agonist mode; activation, % at 2 µM; actives 1% (n = 360,000); AID 504660, 2011; in the data active = activation above about 30%; note: 0% is about no effect
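Agonism was scored from calcium flux recorded over 180 s (1 read/s) after pintool compound addition, following a 10-cycle baseline. Cells were inducible force-coupled HEK293 TREx D1, plated overnight at 30 C and loaded with no-wash calcium dye.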
D1 antagonist = Antagonist of Human D 1 Dopamine Receptor: qHTS; activity change, negative = inhibition, % at 10 µM; actives 3.2% (n = 360,000); AID 504652, 2011; D(1A) dopamine receptor (Homo sapiens), P21728; HEK293 TREx D1 cells, calcium flux, dopamine EC80; active compounds read low; in the data active = activity change below about -30%; note: % is set by controls: 0 for no effect and ±100 for the full control effect
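Cells carrying a force-coupled, tetracycline-inducible human D1 receptor report calcium flux. Each well gets a 10 s baseline, compound with 180 s monitoring, then an EC80 dopamine stimulus with a second 180 s kinetic read.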
D1 potentiator = Potentiators of Human D1 Dopamine Receptor: qHTS | D(1A) dopamine receptor (Homo sapiens), P21728 | HEK293 TREx D1 cells, calcium flux, dopamine EC20 potentiation | potentiation, % at 10 µM | actives 0.036% (n = 360,000); in the data active = potentiation above about 30%; note: 0% is about no effect
Active calls of the source: *; u = inconclusive; x = no result given; ! = not confirmed by another sample.

SMILES	D3 ag	D3 antag	D1 ag	D1 antagonist	D1 potentiator
CC1=CC2=C(OC1N(C)C)c1cccc3cccc(c13)C2=O (centres undefined)	-11	-52*	10	-13	10
Cc1ccc(S(=O)(=O)N(C)C[C@H]2OCCCC[C@H](C)Oc3ccc(NC(=O)Nc4cccc5ccccc45)cc3C(=O)N([C@@H](C)CO)C[C@H]2C)cc1	-3	13	x	x	x
COc1ccc(C(CNC(=O)COc2cc(C)ccc2Cl)N2CCCCC2)cc1 (centres undefined)	-28	-59*	2	9	1
CCN(CC)S(=O)(=O)c1ccc(O)c(C(=O)OCC(=O)NC2CCCC2)c1	12	6	0	-66*	-9
CN(c1ccccc1)S(=O)(=O)c1ccc(C(=O)N2CCCC2)cc1	3	9	1	-16	-8
Cc1ccc2nc(NC(=O)c3nc(SCc4ccccc4C)ncc3Cl)sc2c1	-9	x	1	25	0
CCC(C)c1ccc(OCCN2CCCC2)cc1 (centres undefined)	1	-78*	4	2	11
COc1ccc(NC(=O)Nc2ccc3c(c2)CCC3)cc1OC	-4	4	2	7	0
COc1ccc(N2CC(C(=O)N3CCN(c4ccccc4F)CC3)CC2=O)cc1 (centres undefined)	3	8	3	-9	x
O=C(Cc1csc(-c2ccc(F)cc2)n1)Nc1cccc(S(=O)(=O)NC2=NCCC2)c1	-19	-6	1	-30*	-15
COc1cc2c(cc1OC)CN(Cc1ccccc1)CC2	-27	-24	3	14	-6
CCC1Nc2ncnc(N3CCCCC3)c2N(Cc2ccc(OC)cc2)C1=O (centres undefined)	-27	-64*!	x	x	x
CCc1nnc(NC(=O)CSc2nnc(CNc3cccc(C)c3)n2-c2ccccc2)s1	2	7	1	-31*	-3
CNS(=O)(=O)c1cccc(C(=O)Nc2cccnc2)c1	-23	-57*	-2	1	-3
CCOc1ccc(N(CC(=O)Nc2cccc(Cl)c2)S(=O)(=O)c2c(C)noc2C)cc1	-1	-15	4	-36*	-6
COc1ccc(-c2cc3nc(NCC4CCCCC4)n(C)c(=O)c3s2)cc1OC	37*	98	x	x	x
CNC(=S)N(CCc1c(C)[nH]c2ccccc12)Cc1ccco1	-1	-2	4	-38*	-10
CN1CCN(C(=O)c2cc3c(c(-c4cccc(-c5cc6ccccc6o5)c4)n2)[C@@H](CCO)N(S(=O)C(C)(C)C)C3)CC1 (some centres undefined)	-2	-20	x	x	x
CCCN(CCC)C(=O)C(CCC(=O)OCCCN1CCN(CCOC(=O)Cc2c(C)n(C(=O)c3ccc(Cl)cc3)c3ccc(OC)cc23)CC1)NC(=O)c1ccccc1 (centres undefined)	-30	x	x	x	x
CCCOc1ccc2ccccc2c1/C=N/n1cnnc1	-4	-13	1	2	6
O=C(CSc1nc2ccccc2nc1Cc1ccc(Cl)cc1)N1CCc2ccccc21	-18	x	1	4	0
CC(C)OCCCn1c(SCC(N)=O)nc2c(sc3ccccc32)c1=O	-9	x	0	-12	0
COCCNC(=O)CSCc1c(F)cccc1Cl	0	-10	2	-44*	-7
CCOc1ccc(OCCCCn2cnc3ccccc3c2=O)cc1	5	0	1	-42*	1
CC[C@@]1([C@@H]2O[C@@H]([C@H]3O[C@@](O)(CO)[C@H](C)C[C@@H]3C)C[C@@H]2C)CC[C@H]([C@]2(C)CC[C@]3(C[C@H](O)[C@@H](C)[C@@H]([C@@H](C)[C@@H](OC)[C@H](C)C(=O)O)O3)O2)O1 (stereo in doubt)	75*!	x	x	x	x
SMILES	D3 ag	D3 antag	D1 ag	D1 antagonist	D1 potentiator
Cn1cc(S(=O)(=O)N2CCN(c3ccccc3F)CC2)c(=O)n(C)c1=O	-2	-20	-1	2	-4
COc1cc(C(=O)N(CCCN(C)C)c2nc3c(OC)cccc3s2)cc(OC)c1OC	-25	x	11	-2	1
Cc1ccc(NC(=O)C2CCN(S(=O)(=O)c3ccc4c(c3)NC(=O)C(C)S4)CC2)cc1C (centres undefined)	0	20	7	-27	7
Cc1ccc(S(=O)(=O)N(C)CC(=O)N2CCN(Cc3ccc4c(c3)OCO4)CC2)cc1	-22	-10	3	-18	-6
Cc1ccc(S(=O)(=O)Nc2ccccc2C(=O)Nc2nc(-c3ccc(F)cc3)cs2)cc1	20	32	26	-65*	-8
Cn1c(=O)c2c(nc(CN3CCN(Cc4ccccc4)CC3)n2Cc2cccc(Cl)c2)n(C)c1=O	-10	-51*	40*	1	-14
C=CCn1c(=O)[nH]c2nc3cc(N=CN(C)C)c(C)cc3nc2c1=O	0	11	57*	-3	2
CN(Cc1cccs1)C(=O)c1ccc(Cl)c(S(=O)(=O)N2CCCCCC2)c1	1	6	x	x	x

Assay outcomes deposited in PubChem by National Center for Advancing Translational Sciences (NCATS).
